Where a chain is given by its changes, count along the chain named. In names and notes the source's numbering stands.

Experiment [1] addresses NR5A2 wild type;histone octamer (Homo sapiens;, UniProt O00482;C0HKE1;Q6ZWY9;P84244;P62806 1-541;2-130;2-126;2-136;2-103, |). The experiment is described as follows: SeEN-seq (EMSA of nucleosome library followed by sequencing); 0.8 uM human NR5A2; 20 mM Tris-HCl pH 7.5, 120 mM NaCl, 1 mM MgCl2, 10 uM ZnCl2, 1 mM DTT, 100 ug/ml BSA, room temperature, 30 min; 0.1 uM nucleosome library; high values mean tight binding.

Experiment [2] concerns the target mouse Nr5a2 wild type;histone octamer (Mus musculus;, UniProt P45448;C0HKE1;Q6ZWY9;P84244;P62806 1-560;2-130;2-126;2-136;2-103, |). Briefly: SeEN-seq (EMSA of nucleosome library followed by sequencing); 1.2 uM mouse Nr5a2; 20 mM Tris-HCl pH 7.5, 120 mM NaCl, 1 mM MgCl2, 10 uM ZnCl2, 1 mM DTT, 100 ug/ml BSA, room temperature, 30 min; 0.1 uM nucleosome library; high values mean tight binding. In general terms: In EMSA bound probe runs differently from free probe, usually more slowly.

B1: 28 (nucleosome)
DNA 1: ATCCTGGAGAATCCCGGTGCCGAGGCCGCTTCAAGGCCAGTAGACAGCTCTAGCACCGCTTAAACGCACGTACGCGCTGTCCCCCGCGTTTTAACCGCCAAGGGGATTACTCCCTAGTCTCCAGGCACGTGTCAGATATATACATCCTGTGAT
DNA 2: ATCACAGGATGTATATATCTGACACGTGCCTGGAGACTAGGGAGTAATCCCCTTGGCGGTTAAAACGCGGGGGACAGCGCGTACGTGCGTTTAAGCGGTGCTAGAGCTGTCTACTGGCCTTGAAGCGGCCTCGGCACCGGGATTCTCCAGGAT
modifications: reconstituted with mouse histones H2A, H2B, H3.3 and H4
Turning to B1, the binding signal in experiment [1] is 0.697 log2 enrichment (bound/unbound, relative to Widom 601); in experiment [2], 0.72 log2 enrichment (bound/unbound, relative to Widom 601).

B2: 31 (nucleosome)
DNA 1: B1 DNA 1 with T31C, C32A, A34T, G35C, G36A, C37A, C38G, A39G, G40C, T41C
DNA 2: B1 DNA 2 with A113G, C114G, T115C, G116C, G117T, C118T, C119G, T120A, G122T, A123G
modifications: reconstituted with mouse histones H2A, H2B, H3.3 and H4
On to B2, for which the binding signal is 0.845 log2 enrichment (bound/unbound, relative to Widom 601) in experiment [1] and 0.725 log2 enrichment (bound/unbound, relative to Widom 601) in experiment [2].

B3: 33 (nucleosome)
DNA 1: B1 DNA 1 with T31C, C32A, A34T, G35T, G36T, C38A, T41G, A42C, G43C
DNA 2: B1 DNA 2 with C111G, T112G, A113C, G116T, C118A, C119A, T120A, G122T, A123G
modifications: reconstituted with mouse histones H2A, H2B, H3.3 and H4
B3: the binding signal in experiment [1] was 2.48 log2 enrichment (bound/unbound, relative to Widom 601); in experiment [2], 2.25 log2 enrichment (bound/unbound, relative to Widom 601).

B4: 36 (nucleosome)
DNA 1: ATCCTGGAGAATCCCGGTGCCGAGGCCGCTCAATTGGTTCAAGGCCACTCTAGCACCGCTTAAACGCACGTACGCGCTGTCCCCCGCGTTTTAACCGCCAAGGGGATTACTCCCTAGTCTCCAGGCACGTGTCAGATATATACATCCTGTGAT
DNA 2: ATCACAGGATGTATATATCTGACACGTGCCTGGAGACTAGGGAGTAATCCCCTTGGCGGTTAAAACGCGGGGGACAGCGCGTACGTGCGTTTAAGCGGTGCTAGAGTGGCCTTGAACCAATTGAGCGGCCTCGGCACCGGGATTCTCCAGGAT
modifications: reconstituted with mouse histones H2A, H2B, H3.3 and H4
On to B4, for which the binding signal is 0.81 log2 enrichment (bound/unbound, relative to Widom 601) in experiment [1] and 0.77 log2 enrichment (bound/unbound, relative to Widom 601) in experiment [2].

B5: 37 (nucleosome)
DNA 1: B4 DNA 1 with T39C, C40T, A41C, G43A, C45G, A47C, C48A
DNA 2: B4 DNA 2 with G106T, T107G, G109C, C111T, T113G, G114A, A115G
modifications: reconstituted with mouse histones H2A, H2B, H3.3 and H4
B5: the binding signal in experiment [1] was 0.722 log2 enrichment (bound/unbound, relative to Widom 601); in experiment [2] it was 0.546 log2 enrichment (bound/unbound, relative to Widom 601).

B6: 25 (nucleosome)
DNA 1: ATCCTGGAGAATCCCGGTGCCGAGGCCTCAAGGCCAGTCGTAGACAGCTCTAGCACCGCTTAAACGCACGTACGCGCTGTCCCCCGCGTTTTAACCGCCAAGGGGATTACTCCCTAGTCTCCAGGCACGTGTCAGATATATACATCCTGTGAT
DNA 2: ATCACAGGATGTATATATCTGACACGTGCCTGGAGACTAGGGAGTAATCCCCTTGGCGGTTAAAACGCGGGGGACAGCGCGTACGTGCGTTTAAGCGGTGCTAGAGCTGTCTACGACTGGCCTTGAGGCCTCGGCACCGGGATTCTCCAGGAT
modifications: reconstituted with mouse histones H2A, H2B, H3.3 and H4
Consider B6, for which the binding signal in experiment [1] is 0.708 log2 enrichment (bound/unbound, relative to Widom 601); in experiment [2] it was 0.587 log2 enrichment (bound/unbound, relative to Widom 601).

B7: 26 (nucleosome)
DNA 1: B6 DNA 1 with T28G, C29T, A30C, G32A, C34G, A36C, G37A
DNA 2: B6 DNA 2 with C117T, T118G, G120C, C122T, T124G, G125A, A126C
modifications: reconstituted with mouse histones H2A, H2B, H3.3 and H4
For the molecule B7, the binding signal is 0.635 log2 enrichment (bound/unbound, relative to Widom 601) in experiment [1] and 0.66 log2 enrichment (bound/unbound, relative to Widom 601) in experiment [2].

B8: 29 (nucleosome)
DNA 1: B1 DNA 1 with T31C, C32T, A33C, G35A, C37G, A39C, G40A
DNA 2: B1 DNA 2 with C114T, T115G, G117C, C119T, T121G, G122A, A123G
modifications: reconstituted with mouse histones H2A, H2B, H3.3 and H4
As for B8, the binding signal in experiment [1] is 0.778 log2 enrichment (bound/unbound, relative to Widom 601); in experiment [2], 0.664 log2 enrichment (bound/unbound, relative to Widom 601).

B9: 30 (nucleosome)
DNA 1: B4 DNA 1 with A33T, T34C, T35A, G36A, T38G, T39C, G44A, C46A, A47G
DNA 2: B6 DNA 2 with A113T, C114G, A116C, G119T, C121A, C122T, T123G, T124A, A126C
modifications: reconstituted with mouse histones H2A, H2B, H3.3 and H4
Turning to B9, the binding signal in experiment [1] is 0.787 log2 enrichment (bound/unbound, relative to Widom 601); in experiment [2] it was 0.718 log2 enrichment (bound/unbound, relative to Widom 601).

B10: 27 (nucleosome)
DNA 1: B1 DNA 1 with T31C, C32A, A34G, G36C, C38A, A39C
DNA 2: B1 DNA 2 with T115G, G116T, C118G, T120C, G122T, A123G
modifications: reconstituted with mouse histones H2A, H2B, H3.3 and H4
With B10, the binding signal in experiment [1] was 0.842 log2 enrichment (bound/unbound, relative to Widom 601); in experiment [2], 0.575 log2 enrichment (bound/unbound, relative to Widom 601).

B11: 32 (nucleosome)
DNA 1: ATCCTGGAGAATCCCGGTGCCGAGGCCGCTCAATTCAAGGCCAACAGCTCTAGCACCGCTTAAACGCACGTACGCGCTGTCCCCCGCGTTTTAACCGCCAAGGGGATTACTCCCTAGTCTCCAGGCACGTGTCAGATATATACATCCTGTGAT
DNA 2: ATCACAGGATGTATATATCTGACACGTGCCTGGAGACTAGGGAGTAATCCCCTTGGCGGTTAAAACGCGGGGGACAGCGCGTACGTGCGTTTAAGCGGTGCTAGAGCTGTTGGCCTTGAATTGAGCGGCCTCGGCACCGGGATTCTCCAGGAT
modifications: reconstituted with mouse histones H2A, H2B, H3.3 and H4
Consider B11, for which the binding signal in experiment [1] was 1.82 log2 enrichment (bound/unbound, relative to Widom 601); in experiment [2], 1.7 log2 enrichment (bound/unbound, relative to Widom 601).

B12: 38 (nucleosome)
DNA 1: B11 DNA 1 with C36G, A37G, A38T, G39C, C41T, C45G, A46G, G47C, T49A
DNA 2: B11 DNA 2 with A105T, C107G, T108C, G109C, G113A, C115G, T116A, T117C, G118C
modifications: reconstituted with mouse histones H2A, H2B, H3.3 and H4
For the molecule B12, the binding signal in experiment [1] was 0.852 log2 enrichment (bound/unbound, relative to Widom 601); in experiment [2], 0.628 log2 enrichment (bound/unbound, relative to Widom 601).

B13: 34 (nucleosome)
DNA 1: B11 DNA 1 with C36G, A37T, A38C, G39A, G40A, C41G, C42G, A43C, A44C, C45A
DNA 2: B11 DNA 2 with G109T, T110G, T111G, G112C, G113C, C114T, C115T, T116G, T117A, G118C
modifications: reconstituted with mouse histones H2A, H2B, H3.3 and H4
In the case of B13, the binding signal was 1.32 log2 enrichment (bound/unbound, relative to Widom 601) in experiment [1] and 1.03 log2 enrichment (bound/unbound, relative to Widom 601) in experiment [2].

B14: 4 (nucleosome)
DNA 1: ATCCTGTCAAGGCCAGGTGCCGAGGCCGCTCAATTGGTCGTAGACAGCTCTAGCACCGCTTAAACGCACGTACGCGCTGTCCCCCGCGTTTTAACCGCCAAGGGGATTACTCCCTAGTCTCCAGGCACGTGTCAGATATATACATCCTGTGAT
DNA 2: ATCACAGGATGTATATATCTGACACGTGCCTGGAGACTAGGGAGTAATCCCCTTGGCGGTTAAAACGCGGGGGACAGCGCGTACGTGCGTTTAAGCGGTGCTAGAGCTGTCTACGACCAATTGAGCGGCCTCGGCACCTGGCCTTGACAGGAT
modifications: reconstituted with mouse histones H2A, H2B, H3.3 and H4
Turning to B14, the binding signal in experiment [1] was 4.82 log2 enrichment (bound/unbound, relative to Widom 601); in experiment [2] it was 3.77 log2 enrichment (bound/unbound, relative to Widom 601).

B15: 35 (nucleosome)
DNA 1: B4 DNA 1 with T39C, C40A, A42G, G44C, C46A, A47G
DNA 2: B4 DNA 2 with T107C, G108T, C110G, T112C, G114T, A115G
modifications: reconstituted with mouse histones H2A, H2B, H3.3 and H4
For B15, the binding signal is 0.694 log2 enrichment (bound/unbound, relative to Widom 601) in experiment [1] and 0.841 log2 enrichment (bound/unbound, relative to Widom 601) in experiment [2].

Values taken from article PMC11102866, “Nucleosome-bound NR5A2 structure reveals pioneer factor mechanism by DNA minor groove anchor competition”.
